Among the data in PubChem BioAssay (Tox21) are Potency values, retold here.

Inconclusive results are not listed. Active and inactive are the calls of the source. Unless noted, calls come from the whole dose curve; as a rule, active = well fitted curve in the direction sought with a large enough effect in the repeat runs; inconclusive = weak or mixed curves; inactive = no such curve, though single readings can be large; an effect the other way counts as inactive or inconclusive.

Assay [1] in a line: A CellTox Green Cytotoxicity Assay to monitor cytotoxicity in HEK293 cells - 32 hour (AID 1224881). Note: nearly all actives have a fitted effect of over 40% in size. Note: potency is the fitted concentration of half-maximal effect. An outline of the steps: (§1)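 Cytotoxicity was tracked continuously in HEK293 cells by a DNA-binding dye excluded from viable cells. Compounds were transferred in DMSO 5 h after seeding; fluorescence was recorded at intervals up to 40 h.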
Assay [2] is described as follows: A CellTox Green Cytotoxicity Assay to monitor cytotoxicity in HepG2 cells - 0 hour (AID 1224882). Note: nearly all actives have a fitted effect of over 35% in size. An outline of the steps:
(§2)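 Real-time, homogeneous cytotoxicity readout: dead-cell DNA staining by CellTox Green in HepG2 monolayers, fluorescence measured at timed intervals up to 40 h of continuous compound exposure.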

Assay [3] in a line: A CellTox Green Cytotoxicity Assay to monitor cytotoxicity in HEK293 cells - 8 hour (AID 1224884). Note: nearly all actives have a fitted effect of over 35% in size. Note: potency is the fitted concentration of half-maximal effect. In outline: as §1
Assay [4] is described as follows: qHTS RealTime-Glo MT Cell Viability Assay in HepG2 cells - 16 hour (AID 1224885). Note: nearly all actives have a fitted effect of over 50% in size. Note: potency is the fitted concentration of half-maximal effect. An outline of the steps: (§3)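 Tox21 10K library screened in qHTS format on HepG2 cells carrying RealTime-Glo reagents. Compounds were added after a 5 h preincubation, and the luminescent signal from continuous culture was measured repeatedly during 40 h treatment.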
In general terms: Quantitative high-throughput screening tests each substance at several concentrations.

Assay [5] can be described thus: qHTS RealTime-Glo MT Cell Viability Assay in HEK293 cells - 24 hour (AID 1224886). Note: nearly all actives have a fitted effect of over 50% in size. Note: potency is the fitted concentration of half-maximal effect. In outline:
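Luminescence generated by NanoLuc from substrate produced by living HEK293 cells served as the viability signal. Each value reflects the reading at its stated time point during continuous 40 h compound exposure at 37 C.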

A short description of assay [6]: qHTS RealTime-Glo MT Cell Viability Assay in HEK293 cells - 8 hour (AID 1224887). Note: nearly all actives have a fitted effect of over 50% in size. Note: potency is the fitted concentration of half-maximal effect. In outline:
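Nonlytic bioluminescent viability monitoring. HEK293 at 600 cells/well with reagent; 5 h settle; compound transfer by pintool; plates held at 37 C and read at set time points.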

Assay [7] can be described thus: A CellTox Green Cytotoxicity Assay to monitor cytotoxicity in HEK293 cells - 16 hour (AID 1224888). Note: nearly all actives have a fitted effect of over 35% in size. Note: potency is the fitted concentration of half-maximal effect. In outline: as §1
The nature of assay [8]: qHTS RealTime-Glo MT Cell Viability Assay in HepG2 cells - 0 hour (AID 1224889). Note: nearly all actives have a fitted effect of over 50% in size. In outline: as §3
The nature of assay [9]: A CellTox Green Cytotoxicity Assay to monitor cytotoxicity in HepG2 cells - 8 hour (AID 1224890). Note: nearly all actives have a fitted effect of over 45% in size. Note: potency is the fitted concentration of half-maximal effect. In outline:
as §2

Assay [10] is described as follows: qHTS assay to identify small molecule antagonists of the estrogen receptor alpha (ER-alpha) signaling pathway using the BG1 cell line in the presence of 0.1 nM 17-beta-estradiol - cell viability counter screen (AID 1259241). Note: nearly all actives have a fitted effect of over 40% in size. In outline: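 VM7Luc4E2 cells (endogenous full-length ER-alpha, 4xERE-luciferase), cultured 5 days in charcoal-stripped serum, exposed to compounds with 0.1 nM 17beta-estradiol (final) for 22 hr at 37C. Viability read in same wells as live-cell protease fluorescence after 30 min.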

Assay [11] can be described thus: qHTS assay to identify small molecule antagonists of the androgen receptor (AR) signaling pathway using the MDA cell line in the presence of 0.5 nM R1881 - cell viability counter screen (AID 1259242). Note: nearly all actives have a fitted effect of over 45% in size. In outline: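 Cytotoxicity toward MDA-kb2 cells is measured by CellTiter-Fluor live-cell protease fluorescence after 16 hr compound exposure at 37C in the presence of 0.5 nM R1881 stimulator.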

Assay [12] is described as follows: qHTS assay to identify small molecule HDAC inhibitors (AID 1259364). Note: top concentration of the series differs between compounds; nearly all actives have a fitted effect of over 45% in size. An outline of the steps:
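Homogeneous cell-based luminescent assay of endogenous class I/II HDAC activity; HCT-116 cells, 2 h compound exposure, 30 min HDAC-Glo development at RT.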

Assay [13] is described as follows: qHTS assay to identify small molecule HDAC inhibitors - cell viability counter screen (AID 1259365). In outline:
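Wild-type HCT-116 cells, 1,500/well, cultured overnight, then compound-treated 2 h at 37 C. Viability measured as ATP luminescence with CellTiter-Glo after 30 min at room temperature.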

Assay [14] in a line: qHTS assay to identify small molecule agonists of the sonic hedgehog signaling (Shh) pathway - cell viability counter screen (AID 1259366). Note: nearly all actives have a fitted effect of over 50% in size. Note: potency is the fitted concentration of half-maximal effect. In outline:
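NIH/3T3-derived Gli1-Luc reporter cells, 2,000 per well, received compound after 4 h and were treated about 23 h at 37C. Viability measured in the same wells by CellTiter-Fluor fluorescence after 1 h.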

Assay [15] in a line: A CellTox Green Cytotoxicity Assay to monitor cytotoxicity in HepG2 cells - 32 hour (AID 1224883). Note: nearly all actives have a fitted effect of over 50% in size. Note: potency is the fitted concentration of half-maximal effect. An outline of the steps:
as §2

Assay [16] can be described thus: qHTS assay to identify small molecule phospholipidosis (PLD) inducers (AID 1259344; active = well fitted curve in the direction sought with a large enough effect; an effect the other way counts as inactive or inconclusive; note: potency is the fitted concentration of half-maximal effect). An outline of the steps: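 HepG2 cells, 900/well, treated with compound plus LipidTOX Red for 24 h at 37 C; amiodarone positive and DMSO negative controls. Fixed with paraformaldehyde/Hoechst, then high-content imaging scored LipidTOX pit count and integrated intensity per well and per cell.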

For assay [17], the target named is Estrogen receptor (Homo sapiens) (UniProt P03372). The experiment in a line: qHTS assay to identify small molecule antagonists of the estrogen receptor alpha (ER-alpha) signaling pathway using the BG1 cell line in the presence of 0.1 nM 17-beta-estradiol (AID 1259244). Note: nearly all actives have a fitted effect of over 50% in size. Note: potency is the fitted concentration of half-maximal effect. In outline:
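After 5 days in hormone-depleted medium (charcoal-stripped serum, no phenol red), VM7Luc4E2 cells were seeded, incubated 24 h, then co-treated with compound and 0.1 nM (final) estradiol for 22 h before luminescence detection.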

Assay [18] can be described thus: qHTS assay to identify small molecule antagonists of the sonic hedgehog signaling (Shh) pathway - cell viability counter screen (AID 1259367). Note: nearly all actives have a fitted effect of over 55% in size. An outline of the steps:
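NIH/3T3-derived Gli1-Luc reporter cells, 2,000/well, plated 4 hr before compound addition, then stimulated with conditioned medium for 24 hr at 37C. Viability measured in the same wells by CellTiter-Fluor fluorescence, reagent added at 23 hr for 1 hr.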

The target in assay [19] is Androgen receptor (Homo sapiens) (UniProt P10275). Briefly: qHTS assay to identify small molecule antagonists of the androgen receptor (AR) signaling pathway using the MDA cell line in the presence of 0.5 nM R1881 (AID 1259243). Note: nearly all actives have a fitted effect of over 50% in size. An outline of the steps:
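Steps: seed MDA-kb2 cells, incubate 5 hr at 37C; pin-transfer compounds in DMSO; add R1881 to 0.5 nM final; incubate 16 hr; add ONE-Glo, wait 30 min at room temperature; read luminescence.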

Sequence of Estrogen receptor (Homo sapiens) (P03372 whole entry, looked up): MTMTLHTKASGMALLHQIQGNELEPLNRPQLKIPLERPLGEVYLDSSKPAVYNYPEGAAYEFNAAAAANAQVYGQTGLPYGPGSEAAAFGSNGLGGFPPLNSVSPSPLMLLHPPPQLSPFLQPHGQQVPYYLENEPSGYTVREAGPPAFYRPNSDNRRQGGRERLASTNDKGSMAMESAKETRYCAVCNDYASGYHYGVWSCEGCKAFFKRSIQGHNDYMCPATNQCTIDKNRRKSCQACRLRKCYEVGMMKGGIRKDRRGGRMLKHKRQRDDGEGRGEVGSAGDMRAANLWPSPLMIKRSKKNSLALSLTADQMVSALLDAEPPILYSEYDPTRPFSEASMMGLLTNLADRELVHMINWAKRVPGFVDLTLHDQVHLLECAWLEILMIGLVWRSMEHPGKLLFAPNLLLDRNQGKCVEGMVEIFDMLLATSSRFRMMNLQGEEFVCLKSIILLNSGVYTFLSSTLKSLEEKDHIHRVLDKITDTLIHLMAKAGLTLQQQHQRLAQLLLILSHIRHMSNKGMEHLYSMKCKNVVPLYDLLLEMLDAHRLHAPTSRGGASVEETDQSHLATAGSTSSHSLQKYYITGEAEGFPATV
Sequence of Androgen receptor (Homo sapiens) (P10275 whole entry, looked up): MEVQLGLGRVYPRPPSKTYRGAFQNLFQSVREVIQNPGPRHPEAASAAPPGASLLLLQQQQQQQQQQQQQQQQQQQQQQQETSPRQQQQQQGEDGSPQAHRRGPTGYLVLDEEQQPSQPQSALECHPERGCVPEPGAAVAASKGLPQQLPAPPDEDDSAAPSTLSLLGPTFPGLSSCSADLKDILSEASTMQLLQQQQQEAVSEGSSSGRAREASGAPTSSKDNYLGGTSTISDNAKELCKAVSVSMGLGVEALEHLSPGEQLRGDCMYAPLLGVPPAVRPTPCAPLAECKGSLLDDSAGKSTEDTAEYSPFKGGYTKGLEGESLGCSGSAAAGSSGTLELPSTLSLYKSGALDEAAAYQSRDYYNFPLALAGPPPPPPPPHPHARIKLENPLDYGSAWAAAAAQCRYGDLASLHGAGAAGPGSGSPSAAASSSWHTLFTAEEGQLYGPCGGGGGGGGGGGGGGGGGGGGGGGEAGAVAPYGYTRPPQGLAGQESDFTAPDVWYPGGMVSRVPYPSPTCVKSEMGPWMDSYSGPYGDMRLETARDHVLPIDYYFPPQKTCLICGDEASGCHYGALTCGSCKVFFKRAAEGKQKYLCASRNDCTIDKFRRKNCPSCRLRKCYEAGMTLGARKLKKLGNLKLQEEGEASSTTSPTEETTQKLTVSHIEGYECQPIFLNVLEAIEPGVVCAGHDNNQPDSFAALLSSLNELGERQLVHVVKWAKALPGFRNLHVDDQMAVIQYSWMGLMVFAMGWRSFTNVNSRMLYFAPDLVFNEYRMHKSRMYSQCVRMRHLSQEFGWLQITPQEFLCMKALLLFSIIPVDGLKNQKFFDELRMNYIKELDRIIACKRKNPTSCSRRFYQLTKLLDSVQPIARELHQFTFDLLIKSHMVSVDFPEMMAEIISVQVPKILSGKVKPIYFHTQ

Regarding `CC(C)(O)c1coc(S(=O)(=O)NC(=O)Nc2c3c(cc4c2CCC4)CCC3)c1`, the Potency result in assay [1], in assay [2], in assay [3], in assay [4], in [5] and in assay [6] was “inactive” in each case. Also, the Potency result in assay [7], in assay [8], in assay [9], in [10], in [11] and in assay [12] was “inactive” each time. Besides, the Potency entry in assay [13] and in assay [14] was “inactive” throughout.
`O[C@@H](CNC[C@H](O)[C@H]1CCc2cc(F)ccc2O1)[C@@H]1CCc2cc(F)ccc2O1`: the Potency in [1] is 26.8 µM (active); in [15] it was 10.7 µM (active); in [3], 23.9 µM (active); in assay [4] it was 21.3 µM (active); in [5], 19 µM (active); in [6] it was 21.3 µM (active). Moreover, the Potency is 26.8 µM (active) in assay [7], 23.9 µM (active) in [9], 3.55 µM (active) in [16] and 29.8 µM (active) in assay [14]. The Potency entry in assay [2], in assay [10], in assay [12] and in [13] was “inactive” in each case.
In the case of `Cc1ccc2c(c1[N+](=O)[O-])C(=O)c1ccccc1C2=O`, the Potency result in assay [1], in assay [2], in assay [15], in [3], in assay [6] and in assay [7] was “inactive” in each case. The Potency entry in assay [8], in assay [9], in [10], in assay [11], in assay [17] and in assay [12] was “inactive” in each case. Further, the Potency entry in assay [14] and in assay [18] was “inactive” in each case.
`CC1CCC(C(C)CS)CC1S` (centres undefined): the Potency in assay [1], in [3] and in [7] was 49 µM (active) in each case. For the same compound, the Potency entry in assay [2], in [15], in assay [5], in [6], in [8] and in assay [9] was “inactive” each time. The Potency result in assay [10], in assay [11], in [19], in assay [12], in assay [13] and in assay [14] was “inactive” in each case. In addition, the Potency entry in assay [18] is “inactive”.
Regarding `Nc1ccc(S(=O)(=O)NCc2ccccc2)cc1`, the Potency entry in assay [1], in [2], in assay [15], in [3], in assay [4] and in assay [5] was “inactive” in each case. The Potency entry in [6], in assay [7], in assay [8], in assay [9], in assay [10] and in assay [11] was “inactive” in each case. In addition, the Potency result in assay [12], in [13], in assay [14] and in assay [18] was “inactive” each time.
For `O=c1[nH][nH]c(=O)c2cc([N+](=O)[O-])ccc12`, the Potency entry in assay [1], in assay [2], in [15], in assay [3], in [4] and in [5] was “inactive” in each case. Moreover, the Potency entry in [6], in [7], in [8], in assay [9], in assay [10] and in [11] was “inactive” in each case. Further, the Potency entry in assay [17], in assay [13], in assay [14] and in assay [18] was “inactive” throughout.
In the case of `Cc1ccc(Cl)cc1N`, the Potency result in assay [1], in assay [2], in [15], in assay [4], in assay [5] and in assay [6] was “inactive” in each case. Further, the Potency entry in [7], in [8], in assay [9], in assay [10], in [11] and in assay [12] was “inactive” throughout. Further, the Potency entry in assay [13] and in [14] was “inactive” each time.
Take `CC(C)(C)C(O)/C=C/c1ccc2c(c1)OCO2` (centres undefined): the Potency entry in assay [1], in assay [2], in [15], in assay [3], in [4] and in assay [5] was “inactive” throughout. The Potency entry in assay [6], in assay [7], in [8], in assay [9], in [10] and in assay [11] was “inactive” each time. The Potency result in assay [13] and in assay [14] was “inactive” throughout.
Take `CC(C)C(O)C(C)(C)CO` (centres undefined): the Potency entry in [1], in assay [2], in [15], in assay [3], in assay [4] and in [7] was “inactive” each time. Besides, the Potency entry in assay [8], in [9], in [10], in [11], in assay [12] and in assay [13] was “inactive” throughout. Also, the Potency entry in assay [14] and in [18] was “inactive” each time. In addition, the values for the Potency in assay [5] and in assay [17] were 0.801 µM (active) and 9.99 µM (active), respectively.
